Screening results deposited in PubChem BioAssay by National Center for Advancing Translational Sciences (NCATS).
The list is not random: actives were taken first. Their share in the collection is about 0.18%.
Anesthetic bind: qHTS Assay for Identification of Novel General Anesthetics; Potency, µM (series often up to 77.5 µM), for inactives: top-dose activity change, negative = displacement, hits mostly inhibitors; AID 485281, 2010; Ferritin light chain (Equus caballus), P02791; apoferritin/1-aminoanthracene competitive binding, fluorescence; 0.074% of 350,000 active; note: potency is the fitted concentration of half-maximal effect; % is set by controls: 0 for no effect and ±100 for the full control effect; nearly all actives have a fitted effect of over 20% in size
Target sequence (P02791 2-175 limits assumed): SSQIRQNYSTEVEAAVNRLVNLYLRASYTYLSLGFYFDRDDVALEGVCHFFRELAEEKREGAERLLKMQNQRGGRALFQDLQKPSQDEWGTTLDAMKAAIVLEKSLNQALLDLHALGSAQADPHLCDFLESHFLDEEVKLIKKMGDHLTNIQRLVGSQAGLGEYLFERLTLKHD
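Horse-spleen apoferritin (10 uM) was mixed with 50% saturated 1-aminoanthracene in PBS, exposed to compounds for 10 min at room temperature, and read for fluorescence (ex 380 nm, em 535 nm). Competitive displacement was fitted with a four-parameter Hill equation.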
IDH1 R132H inh: qHTS for Inhibitors of mutant isocitrate dehydrogenase 1 (IDH1): qHTS; AID 602179, 2012; IDH1-R132H enzyme, NADPH consumption, diaphorase/resazurin fluorescence; 0.093% of 390,000 active; Potency, µM (top dose mostly 76.6 µM), inactives show top-dose activity change, negative = inhibition, usual class: inhibitors; Isocitrate dehydrogenase [NADP] cytoplasmic (Homo sapiens), O75874; note: potency is the fitted concentration of half-maximal effect; % is set by controls: 0 for no effect and ±100 for the full control effect; nearly all actives have a fitted effect of over 65% in size
Target sequence (O75874 whole entry R132H, stated change not applied): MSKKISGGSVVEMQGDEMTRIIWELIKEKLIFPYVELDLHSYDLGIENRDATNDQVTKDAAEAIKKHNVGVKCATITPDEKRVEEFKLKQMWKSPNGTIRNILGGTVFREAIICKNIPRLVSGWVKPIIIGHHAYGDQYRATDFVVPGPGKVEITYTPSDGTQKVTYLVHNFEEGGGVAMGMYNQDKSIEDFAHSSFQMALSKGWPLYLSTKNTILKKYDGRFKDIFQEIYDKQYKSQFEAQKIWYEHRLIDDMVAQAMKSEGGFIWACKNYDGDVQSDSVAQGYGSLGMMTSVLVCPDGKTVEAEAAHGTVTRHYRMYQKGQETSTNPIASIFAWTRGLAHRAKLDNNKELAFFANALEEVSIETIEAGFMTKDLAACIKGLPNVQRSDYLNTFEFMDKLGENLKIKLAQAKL
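IDH1-R132H (0.5 ug/mL) preincubated 30 min with compound, then NADPH (0.016 mM) and alpha-KG (2 mM) added; 80 min at RT, pH 7.5. Remaining NADPH coupled via diaphorase/resazurin to fluorescence (540/590 nm); concentration-response curves normalized to no-enzyme control.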
ERG-DNA inh: qHTS for Small Molecule Inhibitors of the ERG Ets/DNA interaction; fluorescence polarization, His-ERG Ets domain / labelled DNA; 0.028% of 370,000 active; Potency, µM (highest dose often 76.9 µM), without a hit: top-dose FP activity, negative = inhibition, most hits filed as inhibitors; active = well fitted inhibition curve with a large enough effect in the polarisation, with a control signal flat; inconclusive = small, poorly fitted or top-dose-only effect, or effect the other way, or a change in a side signal; inactive = no such curve, though single readings can be large or run the other way; the % refers to the polarisation;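 note: polarization taken with two DNA probes labelled with fluorescein and Texas red; potency is the fitted concentration of half-maximal effect; % of control where 0% means no effect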
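His-tagged ERG Ets domain (1 uM in the protein solution; 300mM KCl, 50mM Tris-HCl, 1mM EDTA, 1mM DTT, pH 7.5) received compound, then a probe mix of 5 nM fluorescein-DNA and 100nM Texas-615-DNA. Fluorescence polarization was read for both dyes.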
TSG101-PTAP inh: qHTS Assay for Iinhibitors of HIV-1 Budding by Blocking the Interaction of PTAP/TSG101; Fluorescence polarization, FITC-PTAP peptide / Tsg101 binding; 340,000 tested, under 10 active; AID 493005, 2010; Potency, µM (titrated, usually from 115 µM), without a hit: at the top dose activity change, negative = inhibition, most hits filed as inhibitors; active = well fitted inhibition curve with a large enough effect in the main read-out, with a control signal flat, not every such curve was filed as active; inconclusive = small, poorly fitted or top-dose-only effect, or effect the other way, or a change in a side signal; inactive = no such curve, though single readings can be large or run the other way; note: potency is the fitted concentration of half-maximal effect; % of control where 0% means no effect
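FP read-out: FITC-PTAP peptide, 50 nM final, binding Tsg101 binding domain, 10 uM final; 20 min, r.t.; 10 mM HEPES pH 7.5, 0.15 M NaCl, 0.01% Tween 20, 3 mM EDTA, 0.1 mM TCEP.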
Resorufin autofl: qHTS for Inhibitors of mutant isocitrate dehydrogenase 1 (IDH1): Cherrypicks Autofluorescence Interference; shares compounds with IDH1 R132H inh; Resorufin detection reagent fluorescence interference, cell-free; inhibition of signal, % at 51.2 µM; 750 tested, under 10 active; AID 623980, 2012;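 note: 0% = wells with normal resorufin and full inhibition = wells lacking resorufin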
IDH1 WT: qHTS for Inhibitors of mutant isocitrate dehydrogenase 1 (IDH1): Cherrypicks in WT IDH1; WT IDH1 enzyme, NADPH diaphorase/resazurin fluorescence; Potency, µM (series often up to 115 µM), inactives show top-dose activity change, negative = inhibition, most hits filed as inhibitors; 9% of 750 active; shares compounds with IDH1 R132H inh; AID 623995, 2012;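 note: potency is the fitted concentration of half-maximal effect; 0% = full WT IDH1 enzyme control and full inhibition = no enzyme wells; nearly all actives have a fitted effect of over 55% in size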
Target sequence (O75874 whole entry, looked up): as the sequence (O75874 whole entry R132H, stated change not applied) above, with H132R counted along it
mIDH1 confirm: qHTS for Inhibitors of mutant isocitrate dehydrogenase 1 (IDH1): Confirmation of Cherrypicks. AID 624002, 2012. IDH1 R132H enzyme, NADPH diaphorase/resazurin fluorescence. 83% of 750 active. Potency, µM (doses to about 76.6 µM), for inactives: top-dose activity change, negative = inhibition, most hits filed as inhibitors. shares compounds with IDH1 R132H inh; note: potency is the fitted concentration of half-maximal effect; nearly all actives have a fitted effect of over 50% in size
An asterisk follows results filed as active. Unless noted, calls come from the whole dose curve; as a rule, active = well fitted curve in the direction sought with a large enough effect; inconclusive = small, poorly fitted or top-dose-only effect, or another doubt; inactive = no such curve, though single readings can be large; an effect the other way counts as inactive or inconclusive.

Results for Cn1c(O)c(C2=NNC(c3ccc(Cl)cc3)C2)c(=O)n(C)c1=O (stereo not given) ?
Anesthetic bind: -3%; IDH1 R132H inh: 6%; ERG-DNA inh: 6%; TSG101-PTAP inh: -2%

Results for CC1CCCC(=O)CCC/C=C/c2cc(O)cc(O)c2C(=O)O1 (stereo not given) ?
Anesthetic bind: 1%

How did COc1cc2[nH]c(C(=O)N3CCC4(CC3)OCCO4)cc2c(OC)c1OC do in these assays?
Anesthetic bind: -1%; IDH1 R132H inh: 2%; ERG-DNA inh: -7%; TSG101-PTAP inh: -5%

What do the screens show for `CNc1ccc2nc3ccccc3[n+](C)c2c1`?
Anesthetic bind: 5%; IDH1 R132H inh: 16%; ERG-DNA inh: 5µM*; TSG101-PTAP inh: -20%

How did Cc1onc(-c2ccccc2Cl)c1C(=O)NCc1ccc2c(c1)cc(C)n2C do in these assays?
Anesthetic bind: -2%; IDH1 R132H inh: 11%; ERG-DNA inh: 25µM*; TSG101-PTAP inh: 1%

Results for O=C(CCN1CCCCC1)Nc1ccc(Cl)cc1C(=O)c1ccccc1 ?
Anesthetic bind: -16%; IDH1 R132H inh: -3%; ERG-DNA inh: 8%; TSG101-PTAP inh: -4%

How did COc1ccc(-c2c3c(=O)n(C)c(=O)n(C)c3c3n2-c2ccccc2NC3c2ccccc2OC)cc1 (stereo not given) do in these assays?
Anesthetic bind: -3%; IDH1 R132H inh: 45µM*; ERG-DNA inh: -8%; Resorufin autofl: 0; IDH1 WT: 3%; mIDH1 confirm: 6.3µM*

What do the screens show for `COC(=O)C1=C(C)NC(=S)NC1c1ccc(N(CCCl)CCCl)cc1Cl` (stereo not given)?
IDH1 R132H inh: inconclusive; ERG-DNA inh: 1%; TSG101-PTAP inh: 0%; Resorufin autofl: 5; IDH1 WT: 2%; mIDH1 confirm: 11µM*

What do the screens show for `CC(=O)[C@H]1CC[C@H]2[C@@H]3CC=C4C[C@@H](OS(=O)(=O)O)CC[C@]4(C)[C@H]3CC[C@]12C`?
IDH1 R132H inh: 40µM*; ERG-DNA inh: -7%; TSG101-PTAP inh: -1%; Resorufin autofl: 10; IDH1 WT: -2%; mIDH1 confirm: 40µM*

Results for CN1CCN(Cc2cn3cccnc3n2)CC1 ?
Anesthetic bind: 3%; IDH1 R132H inh: -4%; ERG-DNA inh: -10%; TSG101-PTAP inh: -2%

How did CC(=O)Oc1ccc(Cl)c2cccnc12 do in these assays?
Anesthetic bind: -13%

What do the screens show for `CC(C)CN(CC(C)C)c1ccc(C=C2C(=O)NC(=S)NC2=O)cc1[N+](=O)[O-]`?
Anesthetic bind: inconclusive; IDH1 R132H inh: inconclusive; TSG101-PTAP inh: -1%; Resorufin autofl: -3; IDH1 WT: -2%; mIDH1 confirm: 40µM*

What do the screens show for `c1ccc2nc3ccccc3cc2c1`?
Anesthetic bind: 52%

What do the screens show for `Cc1nc2cc(C(F)(F)F)ccc2n1C1CCN(Cc2nnnn2Cc2ccc3c(c2)OCO3)CC1`?
Anesthetic bind: inconclusive; IDH1 R132H inh: inconclusive; ERG-DNA inh: -2%; TSG101-PTAP inh: -1%; Resorufin autofl: -4; IDH1 WT: 14%; mIDH1 confirm: 16µM*

How did Cc1ccc(C[n+]2c(-c3ccc(C)cc3)cc(-c3ccc(C)cc3)cc2-c2ccc(C)cc2)cc1 do in these assays?
IDH1 R132H inh: 40µM*; ERG-DNA inh: 4%; TSG101-PTAP inh: -7%; Resorufin autofl: 0; IDH1 WT: 12%; mIDH1 confirm: 22µM*

What do the screens show for `COC(=O)C1=C(c2cccc(OC)c2OC)C[C@@H]2CC[C@H]1N2C(=O)N1CCOCC1`?
IDH1 R132H inh: 6%; ERG-DNA inh: 4%; TSG101-PTAP inh: -1%

Results for O=C(O)CSCC(=O)N(Cc1ccccc1)c1nc(-c2ccccc2)c(-c2ccccc2)s1 ?
Anesthetic bind: 0%; IDH1 R132H inh: inconclusive; ERG-DNA inh: -3%; TSG101-PTAP inh: -7%; Resorufin autofl: 3; IDH1 WT: 5%; mIDH1 confirm: 40µM*

What do the screens show for `O=C(c1cc2cc3ccc(Cl)cc3nc2o1)N1CCC2(CC1)OCCO2`?
Anesthetic bind: -9%; IDH1 R132H inh: 4%; ERG-DNA inh: 12%; TSG101-PTAP inh: -4%

Results for CC1=Nc2ccccc2/C1=C/c1c(O)[nH]c(=O)[nH]c1=O ?
Anesthetic bind: -14%; IDH1 R132H inh: 1%; ERG-DNA inh: -18%; TSG101-PTAP inh: 2%

What do the screens show for `CCCCC(CC)COC(=O)CCCCC(=O)OCC(CC)CCCC` (stereo not given)?
IDH1 R132H inh: 8%; ERG-DNA inh: 28µM*; TSG101-PTAP inh: 1%

Results for O=c1[nH]c(O)c(/C=C2/C=CC(c3cc(Cl)ccc3Cl)=N2)c(=O)[nH]1 ?
Anesthetic bind: -7%; IDH1 R132H inh: 29µM*; ERG-DNA inh: 9%; TSG101-PTAP inh: 0%; Resorufin autofl: 3; IDH1 WT: 45µM*; mIDH1 confirm: 11µM*

What do the screens show for `O=C1NC(=O)C(=Cc2ccc(-c3ccc(S(=O)(=O)N4CCOCC4)cc3)o2)C(=O)N1`?
Anesthetic bind: -18%; IDH1 R132H inh: inconclusive; ERG-DNA inh: 1%; TSG101-PTAP inh: 0%

What do the screens show for `C[n+]1c2cc(N)ccc2cc2ccc(N)cc21`?
Anesthetic bind: 268%; IDH1 R132H inh: 5%; ERG-DNA inh: 35µM*; TSG101-PTAP inh: inconclusive

Results for Nc1ccccc1C(=O)OCC(=O)c1ccc2c(c1)OCCO2 ?
Anesthetic bind: inconclusive; IDH1 R132H inh: 15%; ERG-DNA inh: 4%; TSG101-PTAP inh: -7%

How did CN(C)CCNC(=O)c1cccn(Cc2cccc(C(F)(F)F)c2)c1=O do in these assays?
Anesthetic bind: -3%; IDH1 R132H inh: -8%; ERG-DNA inh: 0%; TSG101-PTAP inh: -2%

How did Clc1ccc(C(c2ccc(Cl)cc2)n2cc[n+](CC(OCc3ccc(Cl)cc3Cl)c3ccc(Cl)cc3Cl)c2)cc1 (stereo not given) do in these assays?
IDH1 R132H inh: 18µM*; ERG-DNA inh: 28%; TSG101-PTAP inh: -2%; Resorufin autofl: -8; IDH1 WT: inconclusive; mIDH1 confirm: 7.9µM*
